The values below come from PubChem BioAssay (Tox21).

Assay [1] in a line: A CellTox Green Cytotoxicity Assay to monitor cytotoxicity in HepG2 cells - 0 hour (AID 1224882). Note: nearly all actives have a fitted effect of over 35% in size. Put shortly: (§1)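 Real-time cytotoxicity: fluorescence of a cell-impermeant cyanine dye binding DNA of dead HepG2 cells, measured repeatedly (0–40 h) during compound exposure at 37 C. Cells seeded 600/well with reagent, dosed after 5 h.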
Assay [2] in a line: A CellTox Green Cytotoxicity Assay to monitor cytotoxicity in HepG2 cells - 32 hour (AID 1224883). Note: nearly all actives have a fitted effect of over 50% in size. Put shortly: as §1
Assay [3] can be described thus: A CellTox Green Cytotoxicity Assay to monitor cytotoxicity in HEK293 cells - 8 hour (AID 1224884). Note: nearly all actives have a fitted effect of over 35% in size. The method, boiled down: (§2)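 Fluorescence from a DNA-binding dye excluded by viable cells was measured repeatedly in the same HEK293 wells (600 cells/well) during continuous compound exposure at 37 C. Each assay gives one read point: 0, 8, 16, 24, 32 or 40 h.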
A short description of assay [4]: qHTS RealTime-Glo MT Cell Viability Assay in HepG2 cells - 16 hour (AID 1224885). Note: nearly all actives have a fitted effect of over 50% in size. The method, boiled down: (§3)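 HepG2 cells (600/well) were dispensed with RealTime-Glo reagents, incubated 5 h at 37 °C, then treated with compounds in DMSO for up to 40 h. Nonlytic NanoLuc luminescence reflecting viable cells was read at each stated time point.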
A short description of assay [5]: qHTS RealTime-Glo MT Cell Viability Assay in HEK293 cells - 8 hour (AID 1224887). Note: nearly all actives have a fitted effect of over 50% in size. Note: potency is the fitted concentration of half-maximal effect. Put shortly:
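Luminescence, which tracks viable cell number through reduction of the prosubstrate to a NanoLuc substrate, was read over continuous 37 C culture. Cells (600/well) were premixed with reagent and rested 5 h before 23 nL of compound in DMSO was pinned.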
(In general: Quantitative high-throughput screening tests each substance at several concentrations.)

The nature of assay [6]: qHTS RealTime-Glo MT Cell Viability Assay in HepG2 cells - 0 hour (AID 1224889). Note: nearly all actives have a fitted effect of over 50% in size. Put shortly:
as §3

Assay [7] is described as follows: A CellTox Green Cytotoxicity Assay to monitor cytotoxicity in HepG2 cells - 8 hour (AID 1224890). Note: nearly all actives have a fitted effect of over 45% in size. The method, boiled down: as §1
Assay [8] in a line: qHTS assay to identify small molecule antagonists of the estrogen receptor alpha (ER-alpha) signaling pathway using the BG1 cell line in the presence of 0.1 nM 17-beta-estradiol - cell viability counter screen (AID 1259241). Note: nearly all actives have a fitted effect of over 40% in size. Put shortly:
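Measures cytotoxicity alongside the ER-alpha antagonist readout: VM7Luc4E2 cells, charcoal-stripped serum, 0.1 nM 17beta-estradiol final, 22 hr compound incubation at 37C, CellTiter-Fluor fluorescence.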

Assay [9] is described as follows: qHTS RealTime-Glo MT Cell Viability Assay in HEK293 cells - 24 hour (AID 1224886). The method, boiled down: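 HEK293 cells seeded with NanoLuc/prosubstrate reagent, rested 5 h at 37 C, then dosed and kept at 37 C up to 40 h. Nonlytic real-time luminescence from viable cells read at 0, 8, 16, 24, 32 and 40 h.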
The nature of assay [10]: A CellTox Green Cytotoxicity Assay to monitor cytotoxicity in HEK293 cells - 16 hour (AID 1224888). Note: nearly all actives have a fitted effect of over 35% in size. Note: potency is the fitted concentration of half-maximal effect. Put shortly: as §2

Inconclusive results are not listed. The source made the active and inactive calls. Calls come from the whole dose curve; as a rule, active = well fitted curve in the direction sought with a large enough effect in the repeat runs; inconclusive = weak or mixed curves; inactive = no such curve, though single readings can be large; an effect the other way counts as inactive or inconclusive.

For `COC(C)(C)C`, the call in [1] and in assay [8] was inactive. Moreover, the Potency entry in assay [2], in assay [3], in assay [4], in assay [5], in assay [6] and in [7] was “inactive” in each case.
As for `CCOP(=O)(N=C1SCCS1)OCC`, the outcome in [1] and in [8] was inactive. Also, the Potency result in [2], in assay [4], in assay [9], in assay [5], in [10] and in assay [6] was “inactive” throughout. The Potency result in assay [7] was “inactive”.
As for `C=C(C)CN(CC)c1c([N+](=O)[O-])cc(C(F)(F)F)cc1[N+](=O)[O-]`, the outcome in [1] and in assay [8] was inactive. In addition, the Potency result in assay [2], in assay [3], in assay [4], in assay [10], in assay [6] and in assay [7] was “inactive” in each case.
Turning to `CCOC(=O)NC(=S)Nc1ccccc1NC(=S)NC(=O)OCC`, the call in assay [1] and in [8] was inactive. The Potency result in assay [2], in assay [3], in assay [4], in assay [5], in assay [6] and in assay [7] was “inactive” in each case.
For the compound `c1ccc(N2CCNCC2)cc1`, the Potency result in assay [2], in assay [3], in assay [4], in assay [5], in [6] and in [7] was “inactive” each time. For the same compound, in [8], the outcome was inactive.
Consider `COc1ccc(C(=O)N2CCCC2=O)cc1`, for which the call in assay [1] and in assay [8] was inactive. For the same compound, the Potency result in assay [3], in assay [4], in assay [5], in assay [10], in assay [6] and in [7] was “inactive” throughout.
As for `CC1(C(=O)Nc2ccc(O)c(Cl)c2Cl)CCCCC1`, the compound was classed as inactive in [1] and in assay [8]. Besides, the Potency entry in assay [3], in [4], in assay [10] and in assay [6] was “inactive” throughout.
Regarding `CN1CCC(O)(c2ccc(F)cc2)C(C(=O)c2ccc(F)cc2)C1` (stereo unspecified), the Potency result in [3], in [4], in [9], in [5], in [10] and in assay [6] was “inactive” each time.
For `Cc1ncc2n1-c1ccc(Cl)cc1C(c1ccccc1F)=NC2`, the compound was called inactive in assay [1] and in assay [8]. Moreover, the Potency result in assay [2], in assay [4], in assay [5], in assay [10], in assay [6] and in [7] was “inactive” throughout.
As for `ClCC(Cl)Cl`, the outcome in [1] and in assay [8] was inactive. Also, the Potency entry in [2], in [4], in [9], in [5], in assay [10] and in [6] was “inactive” in each case. In addition, the Potency result in [7] is “inactive”.
As to `COc1ncc(F)c2nc(S(=O)(=O)Nc3c(F)cccc3F)nn12`, the compound was classed as inactive in assay [1]. In addition, the Potency result in assay [2], in assay [4], in assay [9], in assay [5] and in assay [6] was “inactive” throughout.
On to `CSc1nc(N=[N+]=[N-])nc(NC(C)C)n1`, for which the compound was called inactive in assay [1]. Moreover, the Potency result in assay [2], in [3], in [4], in assay [10], in assay [6] and in [7] was “inactive” throughout.
Take `CC(COc1ccc(Oc2ccccc2)cc1)Oc1ccccn1` (stereo unspecified): the compound was classed as inactive in assay [1] and in [8]. In addition, the Potency result in assay [2], in [3], in assay [4], in assay [10], in [6] and in assay [7] was “inactive” in each case.
`CCc1cc2c(s1)-n1c(C)nnc1CN=C2c1ccccc1Cl`: the outcome in assay [1] and in assay [8] was inactive. The Potency result in [2], in assay [4], in assay [5], in assay [6] and in [7] was “inactive” in each case.
As for `O=C(N[C@H]1CN2CCC1CC2)c1cc2ccoc2cn1`, the compound was called inactive in assay [1]. The Potency result in assay [3], in assay [4], in assay [9], in [5], in [10] and in assay [6] was “inactive” in each case. In assay [7], the Potency result is “inactive”.
Take `O=C(Nc1ccccc1)N(Cc1ccc(Cl)cc1)C1CCCC1`: the compound was called inactive in [1]. The Potency result in assay [2], in assay [3], in assay [10], in assay [6] and in assay [7] was “inactive” throughout. For the same compound, the Potency in [5] is 24.5 µM (active).
For `[Cl][Sn]([Cl])([Cl])[Cl]`, the result in assay [1] and in assay [8] was inactive. Besides, the Potency result in assay [2], in assay [3], in assay [4], in assay [5], in [6] and in assay [7] was “inactive” throughout.
As for `Fc1ccc(C2(Cn3cncn3)OC2c2ccccc2Cl)cc1` (stereo unspecified), the outcome in assay [1] and in assay [8] was inactive. The Potency entry in assay [3], in [4], in [6] and in assay [7] was “inactive” in each case.
Take `CN1C(=S)CN=C(c2ccccc2)c2cc(Cl)ccc21`: the outcome in [1] and in assay [8] was inactive. The Potency result in assay [2], in assay [4], in assay [9], in assay [5], in assay [6] and in assay [7] was “inactive” throughout.
On to `CC1COC2(c3ccccc3Cl)c3cc(Cl)ccc3NC(=O)CN12` (stereo unspecified), for which the compound was called inactive in [1] and in assay [8]. For the same compound, the Potency result in [3], in [4], in [5], in [10], in [6] and in assay [7] was “inactive” throughout.
Take `CC(=O)C(Cl)Cl`: in [1], the result was inactive. Besides, the Potency result in assay [3], in assay [4], in assay [9], in assay [5], in assay [6] and in [7] was “inactive” in each case.
Turning to `[As]#[In]`, the call in assay [1] and in [8] was inactive. Moreover, the Potency entry in [3], in assay [4], in assay [5], in assay [10], in [6] and in assay [7] was “inactive” throughout.
With `O=C(CCCN1CCC(n2c(=O)[nH]c3ccccc32)CC1)c1ccc(F)cc1`, the result in assay [1] and in [8] was inactive. Moreover, the Potency entry in assay [2], in assay [3], in [4], in assay [10], in assay [6] and in assay [7] was “inactive” each time.
As to `CCN(CC)CCOC(=O)C(C)(c1ccccc1)c1ccccc1`, the Potency result in assay [3], in assay [4], in [9], in assay [5], in [10] and in [6] was “inactive” each time. For the same compound, in assay [7], the Potency result was “inactive”. Moreover, the result in assay [8] was inactive.
In the case of `CC(C)CC(N(C)C)C1(c2ccc(Cl)cc2)CCC1` (stereo unspecified), the compound was called inactive in assay [1] and in assay [8]. For the same compound, the Potency entry in assay [4], in [9], in assay [6] and in [7] was “inactive” each time. Further, the Potency in assay [10] is 21.3 µM (active).
In the case of `CCOC(=O)N(C)C(=O)CSP(=S)(OCC)OCC`, the compound was called inactive in [1] and in assay [8]. The Potency entry in assay [2], in [4], in assay [9], in [5] and in [7] was “inactive” each time.
With `COP(=S)(OC)Oc1ccc(S(N)(=O)=O)cc1`, the result in assay [1] was inactive. Further, the Potency entry in assay [2], in assay [5], in assay [10] and in [7] was “inactive” each time.
As to `CCCCc1c(C)nc(NCC)[nH]c1=O`, the result in assay [1] and in assay [8] was inactive. Moreover, the Potency result in assay [3], in [4], in assay [10], in assay [6] and in [7] was “inactive” throughout. In addition, the Potency in assay [5] was 21.9 µM (active).
In the case of `CC(C)(C)NCC(O)c1cc(Cl)c(N)c(Cl)c1` (stereo unspecified), the compound was called inactive in assay [1]. For the same compound, the Potency entry in assay [2], in assay [4], in [9], in assay [5], in assay [10] and in assay [6] was “inactive” throughout. Also, the Potency entry in assay [7] is “inactive”.
